In PubChem BioAssay:
Unmarked numbers belong to inactive results. Active and inactive are the calls of the source.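 Rule for the calls: active = inhibition at or above 50% relative to wild type and mutant plate controls; inactive = inhibition below 50%.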

Test: inhibitors of Chlamydomonas gravitaxis, primary screen, whole organism, Chlamydomonas reinhardtii, WT vs cilia-less mutant, absorbance, 96-well (AID 463189);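 note: 0% = wild type cc124 cells in DMSO and 100% = ciliumless bld1 mutant cells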
Details: OD600 absorbance, 2 days, at 10 µM, stronger effect = higher value

| SMILES | inhibition |
| --- | --- |
| C[C@]12CC[C@H]3[C@@H](CCC4C[C@H](O)CC[C@@]43C)[C@@H]1CC[C@@H]2O (stereo partly drawn) | 2.75% |
| O=P(O)(O)C(Cl)(Cl)P(=O)(O)O | 8.57% |
| C[N+](C)(C)CC#CCOC(=O)Nc1cccc(Cl)c1 | 2.56% |
| CCCN(CCC)[C@@H]1CCc2c(F)ccc(O)c2C1 | -5.24% |
| COc1cc(C(O)CN)ccc1O (stereo not drawn) | 2.77% |
| CC(N)Cc1c[nH]c2ccc(O)cc12 (stereo not drawn) | 7.26% |
| COc1ccc2c(c1O)-c1cccc3c1[C@@H](C2)N(C)CC3 | 6.42% |
| Clc1cc(I)cc(Cl)c1NC1=NCCN1 | 9.51% |
| CC(=O)c1c(O)c(C)c(O)c(Cc2c(O)c3c(c(C(=O)/C=C/c4ccccc4)c2O)OC(C)(C)C=C3)c1O | -7.31% |
| CO[C@H]1CC=C2CCN3CCC4=C(CC(=O)OC4)[C@]23C1 | 0.879% |
| C=CCN1CC[C@]23c4c5ccc(O)c4O[C@@H]2/C(=N/N=C2\CC[C@@]4(O)C6Cc7ccc(O)c8c7[C@@]4(CCN6CC=C)[C@@H]2O8)CC[C@@]3(O)C1C5 | 6.59% |
| CN1CCc2cccc(Cl)c2CC1 | 9.04% |
| NC1CCc2cc(O)c(O)cc2C1 (stereo not drawn) | -5.92% |
| CCN(CC)C(=O)N[C@@H]1C=C2c3cccc4[nH]cc(c34)C[C@H]2N(C)C1 | 9.57% |
| N[C@@H](CCl)C(=O)O | 3.95% |
| Fc1ccc(C(OCCN2CCN(CCCc3ccccc3)CC2)c2ccc(F)cc2)cc1 | 12.7% |
| CC(=O)OCC1=C(C(=O)[O-])N2C(=O)[C@@H](NC(=O)CCC[C@@H](N)C(=O)[O-])[C@H]2SC1.[Zn+2] | 3.46% |
| N[C@@]1(C(=O)O)CC[C@@H](C(=O)O)C1 | 5% |
| N[C@@H](Cn1cc(I)c(=O)[nH]c1=O)C(=O)O | 9.47% |

| SMILES | inhibition |
| --- | --- |
| CCN(CCCl)Cc1ccccc1Br | 6.59% |
| NC(Cc1cc(O)c(O)cc1O)C(=O)O (stereo not drawn) | -1.78% |
| C[C@@H]1O[C@H](C[N+](C)(C)C)CS1 | 4.65% |
| O=C(O)CC[N+](=O)[O-] | 2.51% |
| CCCN(CCC)[C@@H]1CCc2cccc(O)c2C1 | -6.71% |
| CCCn1c(=O)c2[nH]c(C3CCCC3)nc2n(CCCOC(=O)c2ccc(S(=O)(=O)F)cc2)c1=O | 0.089% |
| CCCCCCCCCCCCCC(=O)O[C@@H]1[C@@H](C)[C@@]2(O)[C@@H](C=C(CO)C[C@@]3(O)C(=O)C(C)=C[C@@H]23)C2C(C)(C)[C@@]21OC(C)=O (stereo partly drawn) | -13.4% |
| C[C@]12CC[C@H](O)CC1=CC[C@@H]1[C@@H]2CC[C@]2(C)C(=O)CC[C@@H]12 | -2.3% |
| CCCN(CCC)CCc1c[nH]c2ccc(C(N)=O)cc12 | -0.498% |
| CN1CCC(c2c[nH]c3ccc(O)cc23)CC1 | 4.07% |
| C=CCN1CCC2(C)c3cc(O)ccc3CC1[C@@H]2C (stereo partly drawn) | 4.21% |
| CCCN(CCC)C1CCc2ccc(O)cc2C1 (stereo not drawn) | 1.06% |
| COc1ccc(CNC(=O)/C=C/c2ccc3[nH]cc(CCN(C)C)c3c2)cc1 | -7.85% |
| COc1ccc2[nH]cc(CCN)c2c1 | 3.77% |
| CN1CCC23CCCC[C@H]2C1Cc1ccc(O)cc13 (stereo partly drawn) | -3.02% |
| CC(C)Oc1cccnc1N(C)C1CCN(Cc2ccccc2)CC1 | 54.9% (active) |
| CCCCC/C=C\C/C=C\C/C=C\C/C=C\CCCC(=O)NCC(=O)O | -0.074% |
| CCOC(=O)c1ncn2c1[C@@H]1CCCN1C(=O)c1cc(OC)ccc1-2 | 6.1% |
| CN1C2CCC1CC(OC(=O)c1cc(Cl)cc(Cl)c1)C2 (stereo not drawn) | 116% (active) |
